# Experimental data published in PubChem BioAssay (EPA / NIEHS).
# Calls of active or inactive are those of the source. How the source made its calls: active means hit-call score of the fitted dose curve at least 0.9, where 1 is the maximum; inactive means score below 0.9.
# Read-out: Cytochrome P450 (CYP1A1), CYP1A1 (gene 1543)
# Assay: LTEA_HepaRG_CYP1A1: Life Technologies and Expression Analysis (LTEA) Assay for Cytochrome P450 (CYP1A1) using HepaRG (AID 2283454)
# Conditions: mRNA level, 48 h; actives raise or lower the signal
# Procedure, shortened: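 CYP1A1 transcript levels measured by Fluidigm qRT-PCR against three housekeeping genes, 48 h after chemical dosing of human HepaRG cells (highest concentration 100 uM, half-log steps, 0.5% DMSO vehicle). Gain or loss of signal fitted relative to DMSO.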
SMILES,AC50,outcome
Oc1ccc2c(c1)-c1ccccc1C2,10.5 µM (active),
CCOCCOCCOCCO,,inactive
On1ccccc1=S,,inactive
CC[C@H]1OC(=O)[C@H](C)[C@@H](O[C@H]2C[C@@](C)(OC)[C@@H](O)[C@H](C)O2)[C@H](C)[C@@H](O[C@@H]2O[C@H](C)C[C@H](N(C)C)[C@H]2O)[C@](C)(O)C[C@@H](C)C(=O)[C@H](C)[C@@H](O)[C@]1(C)O,53.9 µM (active),
O=C1CCC(N2C(=O)c3ccccc3C2=O)C(=O)N1 (centres undefined),67.7 µM (active),
CC(C)=CCCC(C)CCO (centres undefined),62.2 µM (active),
CCc1cc(SCc2sc(-c3ccc(C(F)(F)F)cc3)nc2CN2CCN(c3ccc(OC)cc3)CC2)ccc1OCC(=O)O,7.69 µM (active),
Cc1ccc(S(=O)(=O)O)cc1C,74.3 µM (active),
CCCCCCCCCCCCc1ccccc1,73.7 µM (active),
O=C(O)CC(O)C(=O)O (centres undefined),77.9 µM (active),
C=CCCCCCCCCC(=O)O,50 µM (active),
CCOCCO,,inactive
CCNc1ccccc1,9.94 µM (active),
CCCCC(CC)COC(=O)c1ccc(C(=O)OCC(CC)CCCC)cc1 (centres undefined),,inactive
CCN(C(=O)c1cc(C)cc(OC[C@H](C)Nc2ccncc2)c1)C(C)C,19.5 µM (active),
CN(C)c1ccc(N=NS(=O)(=O)O)cc1,17.9 µM (active),
Cc1[nH]cnc1C[C@H]1CCc2c(C)c3ccccc3n2C1=O,10.7 µM (active),
COC(=O)c1ccccc1O,,inactive
COC(=O)c1c(Cl)c(Cl)c(C(=O)OC)c(Cl)c1Cl,50 µM (active),
